Screens as filed in PubChem.
NSD2 inh: NSD2 histone methyltransferase inhibitors, primary screen, biochemical, AlphaScreen, single concentration, set 2. Histone-lysine N-methyltransferase NSD2 (Homo sapiens), O96028. 310,000 tested, 0.54% active. inhibition, % at 12.5 µM. NSD2 peptide methylation, 120 min. AID 743445, 2014; in the data active = inhibition above about 50%
CASP6 VEID inh: human caspase-6 inhibitors, primary screen, biochemical, VEID-R110 fluorescence, single point, set 2 | P55212 | purified caspase-6, Z-VEID-R110 cleavage fluorescence | inhibition, % at 12.5 µM | 350,000 tested, 0.53% active | AID 686996, 2013;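 active = mean inhibition across replicates at least about 35%, with every replicate also reaching that limit, limit read from the data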
RAD54 inh: inhibitors of human RAD54 branch migration, primary screen, biochemical, fluorescence, single point; DNA repair and recombination protein RAD54-like (Homo sapiens), Q92698; RAD54 Holliday junction branch migration, FAM/BHQ fluorescence; inhibition, % at 10.4 µM; 360,000 tested, 0.14% active;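 active = mean normalized replicate activity at least 40 and at least half of replicates scoring 40 or more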;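 also: inhibitors cause a drop in the FAM fluorescence signal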
Glyco luc inh: increase of ERlucT glycosylation luciferase signal, primary screen, N-linked glycosylation inhibitor project, D54 ERlucT cells, luminescence, set 2; D54 ERlucT glycosylation luciferase reporter, 24 h; percent of 100 nM tunicamycin response; reporter increase, % at 12.5 µM; 360,000 tested, 0.23% active; AID 588692, 2011;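 active = mean luciferase reporter signal, scaled so untreated is 0 and the glycosylation-blocking control 100, at or above a set limit in every replicate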;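 also: luciferase carries N-glycosylation sites so blocking glycosylation raises the light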
RAD52 anneal inh: RAD52 DNA annealing inhibitors, primary screen, biochemical, FRET, single point, set 2. DNA repair protein RAD52 homolog (Homo sapiens), P43351. recombinant RAD52 DNA annealing, FRET fluorescence. inhibition, % at 18.7 µM. 360,000 tested, 0.46% active;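 active = every replicate showing at least 50% inhibition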
Target sequence (P43351 whole entry, looked up): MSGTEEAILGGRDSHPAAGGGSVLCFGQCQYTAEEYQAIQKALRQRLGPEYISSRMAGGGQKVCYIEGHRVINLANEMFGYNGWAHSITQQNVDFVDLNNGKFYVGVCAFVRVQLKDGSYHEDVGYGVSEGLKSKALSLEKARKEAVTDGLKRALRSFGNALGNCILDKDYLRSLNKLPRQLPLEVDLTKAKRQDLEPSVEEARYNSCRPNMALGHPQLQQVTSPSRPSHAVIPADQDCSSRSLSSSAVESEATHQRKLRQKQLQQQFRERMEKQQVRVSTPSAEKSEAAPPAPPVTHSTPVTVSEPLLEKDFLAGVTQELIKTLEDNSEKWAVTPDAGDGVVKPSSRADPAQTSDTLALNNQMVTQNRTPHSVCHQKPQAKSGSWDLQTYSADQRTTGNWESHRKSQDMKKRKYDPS
Hits are given with their value; i = inactive; nt = no result shown. Only some compounds are listed: those with a hit (about 1.2% of all), similar ones and a draw of the others.

SMILES	NSD2 inh	CASP6 VEID inh	RAD54 inh	Glyco luc inh	RAD52 anneal inh
COc1cccc2c1C(=O)C=C(C)C2=O	i	i	i	i	i
Cn1c(=O)n(C)c2cc(NC(=O)CCl)ccc21	i	nt	nt	82	nt
Cc1nc(-c2ccccc2)sc1-c1nc(-c2ccncc2)ncc1S(=O)(=O)c1ccccc1	i	nt	i	57	nt
CC(C)Nc1ccc(C(CC(N)=O)NC(=O)Cc2ccc(Cl)cc2)cc1[N+](=O)[O-] (stereo not given)	nt	i	i	41	i
CO[C@H]1CN(C)C(=O)c2ccc(NS(=O)(=O)CC(F)(F)F)cc2OC[C@H](C)N(CC2CCCCC2)C[C@@H]1C	nt	i	nt	nt	i
COC(=O)N1C(=O)[C@@](c2ccc(Cl)cc2)(C(C)C)N1C(=O)OC	i	nt	nt	nt	nt
O=C1C2C(C(=O)N1/N=C/c1cc([N+](=O)[O-])c(O)cc1O)C1C=CC2C12CC2 (stereo not given)	i	75.9	nt	i	i
CC(C)(C)c1ccc(C(=O)Nc2ccc(S(=O)(=O)Nc3cnc4ccccc4n3)cc2)cc1	i	61	i	i	i
O=C(CSc1nnnn1-c1ccc(O)cc1)NC1CCCCC1	i	i	nt	i	i
CN(C)c1ccc(C=c2c3cc([N+](=O)[O-])ccc3n3c2cc(-c2ccccc2)[n+]3C)cc1	i	i	nt	i	99.7
CCCC#Cc1ccc([C@@H]2[C@H](CO)N3CCCCN(CC4CC4)C[C@@H]23)cc1	nt	i	i	nt	i
CCC12CCCN3CCc4c(n(c5ccccc45)C(O)(C(=O)OC)C1)C32 (stereo not given)	nt	60	i	i	i
Cc1ccccc1C(=O)NCCn1cc(SCC(=O)NCC2CCCO2)c2ccccc21 (stereo not given)	i	41.5	i	i	i
COc1ccc(C(=O)C(C)OC(=O)c2nc3nccc(C)n3n2)cc1 (stereo not given)	i	91	i	i	i
O=C1NN(c2ccccc2)C(=O)/C1=C/c1ccc(Sc2ccc(Cl)cc2)o1	nt	39.8	nt	35.0	i
COc1ccc(C(=O)/C=C2/C(=O)Nc3ccccc32)c(OC)c1	i	i	nt	33.2	i
CC1(C)OC(=O)C(=Cc2ccc(-c3ccc(S(N)(=O)=O)cc3)o2)C(=O)O1	i	53	i	i	i
CCOC(=O)/C(C#N)=C/c1cc2cc(C)c(C)cc2nc1Cl	i	i	i	i	i
Nc1c(N(CCC2=CCCCC2)C(=O)Cc2ccc(F)cc2)c(=O)[nH]c(=O)n1Cc1ccccc1	i	i	nt	i	i
N#C[C@H]1[C@H](c2ccc(C3=CCCC3)cc2)[C@H](CO)N1C(=O)NC1CCCC1	nt	i	i	nt	i
O=C(C[C@H]1CC[C@H]2[C@@H](COC[C@@H](O)CN2C(=O)c2ccccn2)O1)N1CCN(c2ccccc2)CC1	nt	i	i	nt	i
COc1cc(NC(=O)c2ccc([N+](=O)[O-])o2)ccc1NC(=O)c1cccs1	i	i	i	i	i
O=C(Cc1ccccc1)N1CC2(C1)[C@@H](c1ccccc1)[C@@H](CO)N2C(=O)Cc1ccccc1	nt	i	nt	nt	i
O=C(Cc1ccccc1)N1C[C@@H]2[C@H](c3ccccc31)[C@@H](CO)N2C(=O)C1CCCC1	nt	nt	i	nt	nt
CN1/C(=C/C=C(/C#N)C(N)=O)C(C)(C)c2ccccc21	i	nt	i	25.7	nt
COc1ccc(NC(=O)Nc2ccc3c(c2)C(=O)N([C@@H](C)CO)C[C@H](C)[C@H](CN(C)Cc2ccccc2)OCCCC[C@@H](C)O3)cc1	nt	i	i	nt	60
C[C@@H]1CCCCO[C@@H](CN(C)Cc2ccc(C(F)(F)F)cc2)[C@@H](C)CN([C@@H](C)CO)C(=O)c2cc(NC(=O)C3CCCCC3)ccc2O1	nt	nt	i	nt	nt
